The full data set covers some 7,900 targets. This sample favours those with a hit. About 0.6% of all pairs of compound and target were hits. A number with no mark means an inactive call.
What was measured:
Assay in all cases: log2 fold change, soluble protein after heating vs DMSO (PISA); higher = thermal stabilisation; K562 cells, 10 uM, 30 min; active = over 0.2 and 3.5 SD of the protein, either way, in both replicates (recomputed)
[1] = compound: NC(=O)Nc1cc(-c2cccc(F)c2)sc1C(=O)N[C@H]1CCCNC1
How it was run: (§1)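 K562 cells at 2×10^6 cells/mL were treated with 10 μM compound for 30 min. Aliquots were heated for 3 min across 48°C-58°C, pooled, and extracted in PBS with 0.5% NP-40 at 4°C; soluble protein was the supernatant after 21,000xg for 90 min. Soluble protein was quantified by TMTpro 16plex LC-MS/MS with channel sums equalised, and reported as log2 fold change in thermal stability against DMSO controls, with values from duplicates.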

[2] = compound: NC(=O)c1cnc(N[C@@H]2CCCC[C@@H]2N)nc1Nc1cccc(-n2nccn2)c1
How it was run: as §1

[3] = compound: NC1(c2ccc(-c3nc4ccn5c(=O)[nH]nc5c4cc3-c3ccccc3)cc2)CCC1
How it was run: as §1

[4] = compound: NCC(=O)Nc1ccc(-n2nc(C(F)(F)F)cc2-c2ccc3c(ccc4ccccc43)c2)cc1
How it was run: as §1

entinostat = compound: Nc1ccccc1NC(=O)c1ccc(CNC(=O)OCc2cccnc2)cc1 [entinostat]
How it was run: as §1

vorinostat = compound: O=C(CCCCCCC(=O)Nc1ccccc1)NO [vorinostat]
How it was run: as §1

citarinostat = compound: O=C(CCCCCCNC(=O)c1cnc(N(c2ccccc2)c2ccccc2Cl)nc1)NO [citarinostat]
How it was run: as §1

silmitasertib = compound: O=C(O)c1ccc2c(c1)nc(Nc1cccc(Cl)c1)c1ccncc12 [silmitasertib]
How it was run: as §1

[5] = compound: O=C1NC(=O)C(c2cnc3ccccn23)=C1c1cn2c3c(cc(F)cc13)CN(C(=O)N1CCCCC1)CC2
How it was run: as §1

[6] = compound: c1cc(OCCN2CCCCC2)cc(-c2n[nH]c3ccc(-c4nnc[nH]4)cc23)c1
How it was run: as §1

entospletinib = compound: c1cn2cc(-c3ccc4cn[nH]c4c3)nc(Nc3ccc(N4CCOCC4)cc3)c2n1 [entospletinib]
How it was run: as §1

Sequence of UniProt Q8N9F7 (Q8N9F7 whole entry, looked up): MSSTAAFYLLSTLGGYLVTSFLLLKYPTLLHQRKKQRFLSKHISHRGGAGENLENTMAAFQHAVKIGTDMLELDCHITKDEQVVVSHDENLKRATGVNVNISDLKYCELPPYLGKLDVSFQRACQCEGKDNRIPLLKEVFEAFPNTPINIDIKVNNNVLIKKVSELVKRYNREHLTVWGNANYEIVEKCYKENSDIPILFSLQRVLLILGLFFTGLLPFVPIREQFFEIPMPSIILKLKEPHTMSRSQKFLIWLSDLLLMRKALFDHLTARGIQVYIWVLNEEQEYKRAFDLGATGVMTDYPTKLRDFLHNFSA
Sequence of UniProt P06865 (P06865 whole entry, looked up): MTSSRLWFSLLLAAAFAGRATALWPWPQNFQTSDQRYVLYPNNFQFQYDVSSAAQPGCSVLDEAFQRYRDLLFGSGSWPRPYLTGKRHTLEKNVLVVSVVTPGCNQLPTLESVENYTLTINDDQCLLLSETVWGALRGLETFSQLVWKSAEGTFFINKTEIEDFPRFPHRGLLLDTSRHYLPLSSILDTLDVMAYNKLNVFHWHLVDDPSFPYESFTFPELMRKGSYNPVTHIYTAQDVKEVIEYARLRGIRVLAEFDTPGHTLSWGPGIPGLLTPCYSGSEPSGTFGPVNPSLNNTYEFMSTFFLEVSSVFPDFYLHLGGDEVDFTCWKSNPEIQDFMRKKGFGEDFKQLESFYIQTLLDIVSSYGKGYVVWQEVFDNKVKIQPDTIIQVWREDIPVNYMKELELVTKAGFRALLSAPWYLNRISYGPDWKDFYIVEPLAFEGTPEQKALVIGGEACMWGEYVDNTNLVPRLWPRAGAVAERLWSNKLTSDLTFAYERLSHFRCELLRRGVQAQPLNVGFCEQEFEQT
Sequence of UniProt O15117 (O15117 whole entry, looked up): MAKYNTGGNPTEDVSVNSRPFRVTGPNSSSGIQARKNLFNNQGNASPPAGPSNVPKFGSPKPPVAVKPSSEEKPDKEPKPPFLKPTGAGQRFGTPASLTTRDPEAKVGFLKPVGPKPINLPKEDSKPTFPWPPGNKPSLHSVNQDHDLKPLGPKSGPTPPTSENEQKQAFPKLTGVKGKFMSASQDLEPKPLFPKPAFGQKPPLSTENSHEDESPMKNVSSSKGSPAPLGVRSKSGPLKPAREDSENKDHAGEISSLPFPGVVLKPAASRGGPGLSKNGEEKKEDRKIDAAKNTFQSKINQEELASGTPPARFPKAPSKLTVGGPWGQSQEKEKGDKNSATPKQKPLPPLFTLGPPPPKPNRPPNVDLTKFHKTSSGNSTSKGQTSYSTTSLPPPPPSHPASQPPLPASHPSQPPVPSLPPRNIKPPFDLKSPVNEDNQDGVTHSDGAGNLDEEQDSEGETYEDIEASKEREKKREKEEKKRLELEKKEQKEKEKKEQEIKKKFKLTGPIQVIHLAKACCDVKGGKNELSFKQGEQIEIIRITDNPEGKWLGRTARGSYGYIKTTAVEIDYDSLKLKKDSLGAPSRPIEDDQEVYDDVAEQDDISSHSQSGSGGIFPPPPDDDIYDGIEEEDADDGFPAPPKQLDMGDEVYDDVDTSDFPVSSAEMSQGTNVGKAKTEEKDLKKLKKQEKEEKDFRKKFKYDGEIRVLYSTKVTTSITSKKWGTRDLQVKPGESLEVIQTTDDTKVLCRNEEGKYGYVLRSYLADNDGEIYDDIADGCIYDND
Sequence of UniProt Q9BVP2 (Q9BVP2 whole entry, looked up): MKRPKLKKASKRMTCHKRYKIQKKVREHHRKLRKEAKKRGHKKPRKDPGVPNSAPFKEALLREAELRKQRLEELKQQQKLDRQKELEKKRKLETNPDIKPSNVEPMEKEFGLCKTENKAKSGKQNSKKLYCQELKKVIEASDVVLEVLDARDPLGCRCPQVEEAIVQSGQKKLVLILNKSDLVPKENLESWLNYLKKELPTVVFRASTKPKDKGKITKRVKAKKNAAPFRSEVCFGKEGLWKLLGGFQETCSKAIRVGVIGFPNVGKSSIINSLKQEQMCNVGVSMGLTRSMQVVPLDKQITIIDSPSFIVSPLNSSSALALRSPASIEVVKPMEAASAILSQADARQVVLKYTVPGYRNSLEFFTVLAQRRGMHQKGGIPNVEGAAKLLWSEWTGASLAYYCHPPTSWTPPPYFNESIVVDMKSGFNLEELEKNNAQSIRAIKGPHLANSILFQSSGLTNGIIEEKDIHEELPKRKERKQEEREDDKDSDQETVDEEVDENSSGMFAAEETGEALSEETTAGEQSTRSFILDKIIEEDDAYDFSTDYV
Sequence of UniProt P54803 (P54803 whole entry, looked up): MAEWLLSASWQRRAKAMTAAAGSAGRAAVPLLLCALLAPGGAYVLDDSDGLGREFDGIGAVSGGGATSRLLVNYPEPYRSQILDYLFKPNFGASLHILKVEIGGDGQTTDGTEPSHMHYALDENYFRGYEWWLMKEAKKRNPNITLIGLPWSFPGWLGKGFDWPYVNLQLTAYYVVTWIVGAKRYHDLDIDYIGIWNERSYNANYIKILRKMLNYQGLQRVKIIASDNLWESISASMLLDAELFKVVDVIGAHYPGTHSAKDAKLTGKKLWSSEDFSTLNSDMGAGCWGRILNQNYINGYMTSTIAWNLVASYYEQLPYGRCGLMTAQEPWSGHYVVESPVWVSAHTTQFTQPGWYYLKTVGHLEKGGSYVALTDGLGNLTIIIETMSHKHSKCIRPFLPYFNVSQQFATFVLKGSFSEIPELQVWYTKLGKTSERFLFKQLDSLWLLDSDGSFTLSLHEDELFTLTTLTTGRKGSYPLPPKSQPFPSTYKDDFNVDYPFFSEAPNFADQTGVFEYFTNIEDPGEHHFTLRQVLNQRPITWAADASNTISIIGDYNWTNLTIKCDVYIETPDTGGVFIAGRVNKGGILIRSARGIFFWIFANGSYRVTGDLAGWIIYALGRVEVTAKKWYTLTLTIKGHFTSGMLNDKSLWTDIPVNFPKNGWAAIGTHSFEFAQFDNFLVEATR
Sequence of UniProt Q9Y3I1 (Q9Y3I1 whole entry, looked up): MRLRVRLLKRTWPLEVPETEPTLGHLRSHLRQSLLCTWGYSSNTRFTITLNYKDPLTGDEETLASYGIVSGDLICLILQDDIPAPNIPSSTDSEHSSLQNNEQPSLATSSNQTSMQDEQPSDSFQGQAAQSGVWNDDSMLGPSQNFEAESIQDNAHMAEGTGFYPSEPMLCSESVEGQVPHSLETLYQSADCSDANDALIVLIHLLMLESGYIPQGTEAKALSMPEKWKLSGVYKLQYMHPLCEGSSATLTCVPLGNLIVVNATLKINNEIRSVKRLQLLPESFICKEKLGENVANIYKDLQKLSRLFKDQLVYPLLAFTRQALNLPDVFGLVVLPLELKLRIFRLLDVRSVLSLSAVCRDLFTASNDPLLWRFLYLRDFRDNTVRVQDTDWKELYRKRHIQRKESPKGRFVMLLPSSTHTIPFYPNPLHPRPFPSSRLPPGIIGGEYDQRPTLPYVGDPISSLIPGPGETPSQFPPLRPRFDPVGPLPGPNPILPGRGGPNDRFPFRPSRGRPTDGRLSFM
Sequence of UniProt O94925 (O94925 whole entry, looked up): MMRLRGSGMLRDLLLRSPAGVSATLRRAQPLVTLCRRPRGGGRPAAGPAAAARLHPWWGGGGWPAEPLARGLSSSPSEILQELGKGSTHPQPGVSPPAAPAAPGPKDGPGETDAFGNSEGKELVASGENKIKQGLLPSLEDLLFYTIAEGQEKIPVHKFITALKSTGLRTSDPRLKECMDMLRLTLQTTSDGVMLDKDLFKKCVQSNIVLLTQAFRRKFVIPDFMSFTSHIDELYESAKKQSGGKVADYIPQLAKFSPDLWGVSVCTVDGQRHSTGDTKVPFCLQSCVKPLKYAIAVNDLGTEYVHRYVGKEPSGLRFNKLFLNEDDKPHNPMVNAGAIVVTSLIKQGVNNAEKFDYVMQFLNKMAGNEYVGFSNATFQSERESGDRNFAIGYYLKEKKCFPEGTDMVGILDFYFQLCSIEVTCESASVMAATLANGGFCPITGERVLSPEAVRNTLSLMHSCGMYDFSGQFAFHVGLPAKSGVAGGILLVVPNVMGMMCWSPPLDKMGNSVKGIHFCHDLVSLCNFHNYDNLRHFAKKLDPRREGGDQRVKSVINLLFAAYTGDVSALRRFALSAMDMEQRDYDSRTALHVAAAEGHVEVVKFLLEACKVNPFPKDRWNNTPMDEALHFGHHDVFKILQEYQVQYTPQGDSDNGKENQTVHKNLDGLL
Sequence of UniProt P63218 (P63218 whole entry, looked up): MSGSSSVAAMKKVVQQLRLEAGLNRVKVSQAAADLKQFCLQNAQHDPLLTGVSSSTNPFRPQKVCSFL
Sequence of UniProt Q13889 (Q13889 whole entry, looked up): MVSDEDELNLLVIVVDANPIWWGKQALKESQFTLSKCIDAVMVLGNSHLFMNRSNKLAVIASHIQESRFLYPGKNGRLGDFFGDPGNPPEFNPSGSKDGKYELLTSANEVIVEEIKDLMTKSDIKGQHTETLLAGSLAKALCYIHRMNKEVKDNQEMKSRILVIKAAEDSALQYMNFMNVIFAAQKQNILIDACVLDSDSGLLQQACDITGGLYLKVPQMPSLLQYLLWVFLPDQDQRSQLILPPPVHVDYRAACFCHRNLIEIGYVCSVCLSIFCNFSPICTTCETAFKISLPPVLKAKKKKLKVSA
Sequence of UniProt P30519 (P30519 whole entry, looked up): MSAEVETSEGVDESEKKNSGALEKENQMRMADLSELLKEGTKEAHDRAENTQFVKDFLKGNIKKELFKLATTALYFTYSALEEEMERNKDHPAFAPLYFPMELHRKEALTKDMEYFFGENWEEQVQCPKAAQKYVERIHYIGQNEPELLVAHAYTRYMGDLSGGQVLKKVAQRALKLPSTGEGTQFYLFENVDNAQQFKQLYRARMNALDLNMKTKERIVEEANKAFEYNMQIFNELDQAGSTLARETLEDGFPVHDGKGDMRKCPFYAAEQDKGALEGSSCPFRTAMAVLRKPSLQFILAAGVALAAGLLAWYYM
Sequence of UniProt P01112 (P01112 whole entry, looked up): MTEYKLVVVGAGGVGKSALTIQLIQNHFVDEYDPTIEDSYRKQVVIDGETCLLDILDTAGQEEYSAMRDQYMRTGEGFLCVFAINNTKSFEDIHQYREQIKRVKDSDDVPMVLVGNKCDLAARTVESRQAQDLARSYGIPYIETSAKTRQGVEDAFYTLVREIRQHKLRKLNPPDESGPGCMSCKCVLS

Target	log2 fold change [1]	log2 fold change [2]	log2 fold change [3]	log2 fold change [4]	log2 fold change (entinostat)	log2 fold change (vorinostat)	log2 fold change (citarinostat)	log2 fold change (silmitasertib)	log2 fold change [5]	log2 fold change [6]	log2 fold change (entospletinib)
FIS1 (UniProt Q9Y3D6)	-0.013	0.075	0.002	0.133	-0.004	-0.027	0.051	-0.017	-0.03	-0.006	0.038
GALK1 isoform 2 (UniProt P51570)	0.357 (active)	0.066	-0.087	0.141	0.171	0.094	0.111	-0.063	0.049	0.11	-0.103
FBXO42 (UniProt Q6P3S6)	-0.048	-0.087	-0.176	0.061	-0.028	-0.03	-0.001	0.006	0.013	-0.026	-0.049
FEN1 (UniProt P39748)	-0.022	-0.154	-0.28	-0.157	0.034	0.246	0.111	-0.1	-0.129	0.035	-0.051
GLB1 (UniProt P16278)	0.02	0.002	-0.097	-0.043	0.01	-0.065	0.005	0.021	-0.003	-0.044	0.022
HMOX2 (UniProt P30519)	-0.022	-0.028	-0.094	-0.026	0.018	0.029	0.023	0	0.013	-0.03	0.014
FBXO7 (UniProt Q9Y3I1)	0.061	-0.052	-0.077	-0.044	0.038	0.097	0.013	0.031	-0.026	-0.052	-0.009
ICAM1 (UniProt P05362)	0.016	0.109	0.087	0.008	-0.026	-0.008	0.024	-0.028	-0.07	-0.06	-0.007
HRAS (UniProt P01112)	0.103	0.233	0.071	0.366 (active)	-0.012	-0.009	-0.067	0.003	0	0.007	0.027
HDGFL2 (UniProt Q7Z4V5)	-0.273 (active)	-0.05	-0.022	-0.052	-0.139	0.024	-0.032	0.033	-0.093	-0.018	-0.008
FANCD2 isoform 1 (UniProt Q9BXW9)	0.087	-0.189	-0.304	-0.034	0.022	0.187	0.11	-0.109	-0.034	-0.039	0.002
GNL3 (UniProt Q9BVP2)	0.08	-0.061	-0.098	-0.088	-0.069	-0.131	0.134	-0.066	-0.027	0.041	-0.12
GABARAPL1 isoform 2 (UniProt Q9H0R8)	-0.051	-0.13	-0.252 (active)	-0.134	-0.009	-0.028	0.038	-0.083	-0.049	0.021	-0.041
GDPD1 (UniProt Q8N9F7)	-0.024	0.144	0.067	0.003	-0.011	-0.141	0.051	-0.039	0.096	-0.038	0.04
HMGN2 (UniProt P05204)	0.071	0.07	0.139	0.027	-0.092	-0.225	-0.129	0.02	0.067	0.151	0.111
FYB1 isoform 3 (UniProt O15117)	-0.045	0.007	0.017	0.02	0.025	-0.02	0.093	-0.097	-0.037	-0.002	0.036
GALNT4 (UniProt Q8N4A0)	-0.013	-0.117	-0.072	-1.32 (active)	-0.064	0.055	0.009	0.003	0.051	-0.064	-0.015
GALC (UniProt P54803)	0.015	0.016	-0.165	0.001	-0.012	-0.138	0.017	0.042	0	0.096	0.067
GHDC (UniProt Q8N2G8)	-0.021	0.013	0.005	-0.018	0.004	-0.023	0.045	0.001	-0.045	-0.03	0.038
FDPS (UniProt P14324)	0.009	-0.136	-0.48	-0.14	0.001	0.215	0.142	-0.108	-0.026	-0.069	-0.007
GTF2H3 (UniProt Q13889)	-0.133	-0.152	0.12	-0.063	0.141	0.037	-0.049	-0.004	-0.041	-0.015	0.087
GNG5 (UniProt P63218)	-0.029	0.071	0.056	0.086	0.082	-0.127	-0.021	0.017	-0.156	-0.057	0.062
FUCA1 (UniProt P04066)	0.028	-0.028	-0.519 (active)	-0.03	0.014	0.015	0.096	0.019	-0.043	-0.372 (active)	-0.018
HSPA8 (UniProt P11142)	-0.006	0.011	0.018	0.012	-0.009	-0.01	-0.026	-0.015	0.003	-0.034	0.043
GLS isoform 3 (UniProt O94925)	-0.133	0.154	-0.285	0.01	-0.017	0.019	0.169	0	-0.24	0.071	-0.055
GCSH (UniProt P23434)	0.027	0.037	0.073	0.027	-0.049	0.057	0.022	0.193	-0.144	-0.04	0.037
HEXA (UniProt P06865)	-0.025	-0.06	-0.156	0.006	-0.028	-0.02	0.056	-0.013	-0.037	-0.022	0
GOLPH3 (UniProt Q9H4A6)	0.041	-0.082	0.009	0	0.022	0.014	0.071	-0.013	0	-0.043	-0.016

Reference: the supplement of paper PMC10849652
